Records with an inconclusive call do not appear. Calls of active or inactive are those of the source. Unless noted, calls follow the shape of the full dose curve.
Experiments:
[1] = Nuclear factor erythroid 2-related factor 2/antioxidant responsive element (Nrf2/ARE) small molecule agonists: qHTS cell viability counter screen in human keratinocytes (AID 1919968; active = well fitted curve in the direction sought with a large enough effect in the repeat runs; an effect the other way counts as inactive or inconclusive; also: nearly all actives have a fitted effect of over 55% in size; also: potency is read from the fitted curve at half-maximal effect)
In short: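 Stably transfected HaCaT (KeratinoSens), 1,500/well. Test agents in DMSO were applied for 23 h, 37 C/5% CO2. CellTiter-Fluor was incubated 1 h before the fluorescence read.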

[2] = Nuclear factor erythroid 2-related factor 2/antioxidant responsive element (Nrf2/ARE) small molecule agonists: luciferase reporter gene qHTS assay in human keratinocytes (AID 1919969); also: nearly all actives have a fitted effect of over 35% in size; also: potency is read from the fitted curve at half-maximal effect
[3] = target: Gonadotropin-releasing hormone receptor (Homo sapiens) (UniProt P30968); assay: Human gonadotropin-releasing hormone receptor (GnRHR) small molecule agonists, calcium flux assay in GnRHR-HEK293 cells (AID 1920063); also: nearly all actives have a fitted effect of over 35% in size; also: potency is read from the fitted curve at half-maximal effect
In short: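 Stable human GnRHR HEK293 line. 18 h plating, then calcium dye for 1 h at 37 C. Agonist-mode compound addition from DMSO stocks; fluorescence monitored 3 min.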

[4] = target: KiSS-1 receptor (Homo sapiens) (UniProt Q969F8); assay: Human kisspeptin (KISS1R) small molecule agonists, calcium flux assay in KISS1R-HEK293 cells (AID 1920064; active = well fitted curve in the direction sought with a large enough effect in the repeat runs; an effect the other way counts as inactive or inconclusive)
In short: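 After overnight (18 h) culture at 37 C/5% CO2, human KISS1R-HEK293 cells received calcium dye for 1 h, then test compound; emission at 540 nm (excitation 480 nm) was tracked for 3 min.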

[5] = G protein-coupled receptor (GPCR) small molecule agonists, calcium flux assay: HEK293 wild type cell line counter screen (AID 1920065)
In short: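 Following 18 h incubation at 37 C/5% CO2, plates got calcium dye for 1 h; compounds, ATP or DMSO were then pinned in and fluorescence followed kinetically (480/540 nm).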

[6] = p53 small molecule agonists, cell-based qHTS assay with human liver microsomes (AID 1963577);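 also: p53 response element beta-lactamase reporter cells with liver microsomes plus NADPH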
In short: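 Steps: plate p53RE-bla cells, incubate 5 h at 37 C; add compound in DMSO; add microsomes (0.5 mg/mL final) and NADPH (0.5 mg/mL final); incubate 16 h at 37 C; add LiveBLAzer, 2 h RT; read fluorescence.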

[7] = p53 small molecule agonists, cell-based qHTS assay with rat liver microsomes (AID 1963578)
In short: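 Metabolic activation is supplied by rat liver microsomes with NADPH (each 0.5 mg/mL final). p53RE-bla cells incubate with compound 16 h at 37 C; reporter activity is measured by LiveBLAzer fluorescence.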

[8] = p53 small molecule agonists, cell-based qHTS assay with human liver microsomes: qHTS cell viability counter screen (AID 1963579); also: nearly all actives have a fitted effect of over 45% in size
In short: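 After the 460/530 nm beta-lactamase read, CellTiter-Glo was added to the same wells and luminescence measured after 30 min at room temperature, giving viability of p53RE-bla cells treated 16 h with compounds plus microsomes and NADPH.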

[9] = p53 small molecule agonists, cell-based qHTS assay: qHTS cell viability counter screen (AID 1963581); also: nearly all actives have a fitted effect of over 45% in size
In short: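 qHTS counter screen: 16 h compound exposure at 37 C of p53RE-bla HCT-116 cells (4,000 per well, seeded 5 h prior), cell viability by ATP luminescence.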

[10] = p53 small molecule agonists, cell-based qHTS assay (AID 1963582; active = well fitted activation curve with a large enough effect in the signal ratio in the repeat runs, not every such curve was filed as active; the % refers to the signal ratio)
In short: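 Measured: fluorescence from cleaved LiveBLAzer substrate. System: p53RE-bla cells, 16 h compound treatment at 37 C, 2 h substrate step at room temperature.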

[11] = target: 5-hydroxytryptamine receptor 2A (Homo sapiens) (UniProt P28223); assay: 5-hydroxytryptamine receptor 2A (HTR2A) small molecule antagonists, cell-based qHTS assay (AID 1963586); also: nearly all actives have a fitted effect of over 45% in size
In short: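 CHO cells stably expressing human HTR2A were plated for 18 h at 37 C, then loaded with calcium dye for 1 h. Compounds were preincubated 5 min at room temperature before DOI (4 nM solution) was added. Kinetic fluorescence was read for 3 min.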

[12] = target: 5-hydroxytryptamine receptor 2A (Homo sapiens) (UniProt P28223); assay: 5-hydroxytryptamine receptor 2A (HTR2A) small molecule agonists, cell-based qHTS assay (AID 1963587); also: nearly all actives have a fitted effect of over 30% in size; also: potency is read from the fitted curve at half-maximal effect
In short: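 Kinetic calcium-flux fluorescence (2 min, 1 sec intervals) after compound addition in agonist mode. HTR2A-CHO cells were cultured 18 h, then dye-loaded 1 h at 37 C.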

[13] = target: Muscarinic acetylcholine receptor M1 (Homo sapiens) (UniProt P11229); assay: Cholinergic receptor muscarinic 1 (CHRM1) small molecule antagonists, cell-based qHTS assay (AID 1963588); also: nearly all actives have a fitted effect of over 40% in size; also: potency is read from the fitted curve at half-maximal effect
In short: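 Compounds were tested at 15 concentrations in three independent runs. Dye-loaded CHRM1-CHO cells were exposed 5 min at room temperature before stimulation by acetylcholine added at 50nM. Intracellular calcium was read kinetically on FDSS for 3 min.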

[14] = target: Muscarinic acetylcholine receptor M1 (Homo sapiens) (UniProt P11229); assay: Cholinergic receptor muscarinic 1 (CHRM1) small molecule agonists, cell-based qHTS assay (AID 1963589); also: nearly all actives have a fitted effect of over 35% in size
In short: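 Kinetic fluorescence (1 s intervals) of calcium-sensitive dye in human M1 CHO cells after compound addition; cells pre-incubated 18 h at 37 C/5% CO2 and dye-loaded 1 h.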

[15] = cAMP Responsive Elements (CRE) small molecule agonists, cell-based qHTS assay (AID 1963590)
In short: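 Test agents in DMSO were incubated 3 h at 37 C/5% CO2 with CRE-bla HEK 293T cells seeded 18 h earlier; LiveBLAzer B/G FRET substrate was added and read after 2 h at room temperature.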

[16] = cAMP Responsive Elements (CRE) small molecule antagonists, cell-based qHTS assay (AID 1963591; active = well fitted inhibition curve with a large enough effect in the signal ratio in the repeat runs, not every such curve was filed as active; the % refers to the signal ratio; also: potency is read from the fitted curve at half-maximal effect)
In short: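 Reporter line CRE-bla HEK 293T in dialyzed-FBS DMEM; cells preincubated 18 h, treated 3 h with compound plus NKH477 (0.25 uM final); LiveBLAzer FRET, 2 h RT.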

[17] = target: D(2) dopamine receptor (Homo sapiens) (UniProt P14416); assay: Dopamine D2 receptor (DRD2) small molecule agonists, cell-based qHTS assay (AID 1963594); also: nearly all actives have a fitted effect of over 35% in size
In short: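 cAMP accumulation in DRD2-HEK293 cells measured by HTRF after 1 h detection; compounds added 10 min before NKH477 (200nM […]) forskolin-analogue stimulation, 30 min at room temperature, with Ro20-1724 present at 0.1 mM final.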

[18] = target: D(2) dopamine receptor (Homo sapiens) (UniProt P14416); assay: Dopamine D2 receptor (DRD2) small molecule antagonists, cell-based qHTS assay (AID 1963595; active = well fitted inhibition curve with a large enough effect in the signal ratio in the repeat runs, with a control signal flat; the % refers to the signal ratio)
In short: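 DRD2-HEK293; 0.1 mM Ro20-1724; cpd 10 min RT; NKH477 200 nM + quinpirole 12 nM, 30 min RT; HTRF cAMP (cAMP-d2/anti-cAMP cryptate), 665/620 nm ratio after 1 h.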

[19] = target: Beta-2 adrenergic receptor (Homo sapiens) (UniProt P07550); assay: Adrenergic beta2 receptor (ADRB2) small molecule antagonists, cell-based qHTS assay (AID 1963592); also: series mostly up to about 92 µM; nearly all actives have a fitted effect of over 50% in size
In short: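 Assay format: CHO-ADRB2 cells, 18-20hr seeding at 37C/5% CO2, then compound plus 1nM isoproterenol agonist mix for 0.5hr RT. Homogeneous time-resolved fluorescence cAMP detection after 1hr, expressed as 665/615 nm ratio.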

[20] = target: Beta-2 adrenergic receptor (Homo sapiens) (UniProt P07550); assay: Adrenergic beta2 receptor (ADRB2) small molecule agonists, cell-based qHTS assay (AID 1963593);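 also: CHO cells stably overexpressing human ADRB2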
In short: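 CHO cells stably over-expressing ADRB2 were plated overnight at 37C, then dosed with compounds plus a stimulation mix containing 100uM IBMX and 25uM Ro-20-1724 for 0.5hr at room temperature. cAMP was measured by HTRF competition, 1hr.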

Measured: Potency

Sequence of Muscarinic acetylcholine receptor M1 (Homo sapiens) (P11229 whole entry, looked up): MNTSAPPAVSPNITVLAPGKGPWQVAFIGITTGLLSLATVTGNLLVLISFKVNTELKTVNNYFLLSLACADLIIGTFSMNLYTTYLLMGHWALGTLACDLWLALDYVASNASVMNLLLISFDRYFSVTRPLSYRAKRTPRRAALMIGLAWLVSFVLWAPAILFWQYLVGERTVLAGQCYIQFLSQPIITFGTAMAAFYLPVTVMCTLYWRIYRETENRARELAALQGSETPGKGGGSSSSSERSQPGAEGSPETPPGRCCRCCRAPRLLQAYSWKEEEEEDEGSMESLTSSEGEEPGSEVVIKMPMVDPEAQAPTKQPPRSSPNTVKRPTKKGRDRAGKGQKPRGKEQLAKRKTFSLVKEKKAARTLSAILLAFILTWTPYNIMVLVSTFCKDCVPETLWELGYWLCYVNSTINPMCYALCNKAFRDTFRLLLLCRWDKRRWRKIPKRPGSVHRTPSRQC
Sequence of KiSS-1 receptor (Homo sapiens) (Q969F8 whole entry, looked up): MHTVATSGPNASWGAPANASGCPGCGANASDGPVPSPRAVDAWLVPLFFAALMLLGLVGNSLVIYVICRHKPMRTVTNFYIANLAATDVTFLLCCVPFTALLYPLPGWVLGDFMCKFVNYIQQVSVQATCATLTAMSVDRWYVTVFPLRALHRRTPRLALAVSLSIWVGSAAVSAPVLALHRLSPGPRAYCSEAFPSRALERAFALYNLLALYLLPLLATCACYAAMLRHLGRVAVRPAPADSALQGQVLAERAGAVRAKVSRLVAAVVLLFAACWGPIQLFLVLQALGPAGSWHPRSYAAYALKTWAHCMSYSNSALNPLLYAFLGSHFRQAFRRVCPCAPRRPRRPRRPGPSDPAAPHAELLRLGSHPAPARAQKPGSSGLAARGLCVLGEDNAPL
Sequence of Gonadotropin-releasing hormone receptor (Homo sapiens) (P30968 whole entry, looked up): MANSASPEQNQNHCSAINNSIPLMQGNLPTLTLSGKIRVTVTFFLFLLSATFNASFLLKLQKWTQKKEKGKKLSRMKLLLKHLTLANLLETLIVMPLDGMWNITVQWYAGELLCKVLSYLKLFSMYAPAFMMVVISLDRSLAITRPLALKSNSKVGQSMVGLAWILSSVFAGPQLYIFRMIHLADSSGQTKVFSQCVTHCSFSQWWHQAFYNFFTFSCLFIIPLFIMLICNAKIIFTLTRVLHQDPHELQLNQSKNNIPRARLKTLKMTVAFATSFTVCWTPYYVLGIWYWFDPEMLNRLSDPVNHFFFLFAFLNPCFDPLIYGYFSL
Sequence of D(2) dopamine receptor (Homo sapiens) (P14416 whole entry, looked up): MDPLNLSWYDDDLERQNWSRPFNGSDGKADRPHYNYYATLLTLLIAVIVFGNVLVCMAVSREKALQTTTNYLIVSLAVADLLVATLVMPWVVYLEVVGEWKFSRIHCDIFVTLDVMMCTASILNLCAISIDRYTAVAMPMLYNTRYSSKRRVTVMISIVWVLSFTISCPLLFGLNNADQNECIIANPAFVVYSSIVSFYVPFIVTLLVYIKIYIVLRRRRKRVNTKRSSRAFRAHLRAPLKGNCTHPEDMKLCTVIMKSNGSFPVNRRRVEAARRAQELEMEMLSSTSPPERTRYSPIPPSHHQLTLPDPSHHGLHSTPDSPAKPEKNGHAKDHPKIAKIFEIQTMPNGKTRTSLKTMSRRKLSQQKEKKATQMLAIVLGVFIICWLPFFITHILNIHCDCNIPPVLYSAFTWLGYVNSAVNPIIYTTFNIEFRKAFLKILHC
Sequence of Beta-2 adrenergic receptor (Homo sapiens) (P07550 whole entry, looked up): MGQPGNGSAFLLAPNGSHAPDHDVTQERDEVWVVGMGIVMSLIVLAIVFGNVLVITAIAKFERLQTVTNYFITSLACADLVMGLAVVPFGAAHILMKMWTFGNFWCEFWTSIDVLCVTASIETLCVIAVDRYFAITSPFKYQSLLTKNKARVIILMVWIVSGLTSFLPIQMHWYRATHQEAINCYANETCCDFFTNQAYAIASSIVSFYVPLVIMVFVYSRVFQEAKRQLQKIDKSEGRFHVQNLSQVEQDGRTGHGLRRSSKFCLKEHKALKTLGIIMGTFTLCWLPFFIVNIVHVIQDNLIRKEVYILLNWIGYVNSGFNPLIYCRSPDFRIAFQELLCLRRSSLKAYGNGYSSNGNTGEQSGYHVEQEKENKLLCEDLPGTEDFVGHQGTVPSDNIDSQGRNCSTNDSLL
Sequence of 5-hydroxytryptamine receptor 2A (Homo sapiens) (P28223 whole entry, looked up): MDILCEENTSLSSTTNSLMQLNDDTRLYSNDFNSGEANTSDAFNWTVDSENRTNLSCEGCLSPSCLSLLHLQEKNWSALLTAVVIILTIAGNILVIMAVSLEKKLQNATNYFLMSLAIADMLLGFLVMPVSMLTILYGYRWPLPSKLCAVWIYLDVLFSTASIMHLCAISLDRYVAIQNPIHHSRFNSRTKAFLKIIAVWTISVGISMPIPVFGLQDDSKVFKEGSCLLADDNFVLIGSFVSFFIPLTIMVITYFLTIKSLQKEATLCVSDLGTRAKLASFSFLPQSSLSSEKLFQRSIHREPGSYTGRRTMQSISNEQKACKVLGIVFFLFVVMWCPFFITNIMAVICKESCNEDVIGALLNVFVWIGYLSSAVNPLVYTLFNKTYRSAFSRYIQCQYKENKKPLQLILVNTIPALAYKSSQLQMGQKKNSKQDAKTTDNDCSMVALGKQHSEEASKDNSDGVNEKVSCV

CC(C)c1cc(C(C)C)cc(C(C)C)c1
not listed: [19] | [20]
inactive: all other assays above

CCCCCCCCCCOS(=O)(=O)O
not listed: [12] | [18] | [20]
inactive: all other assays above

COc1cc(C)ccc1C(C)C
inactive: all assays above

CC(CC(C#N)(c1ccccc1)C(C)C)N(C)C (centres undefined)
not listed: [12] | [13]
inactive: all other assays above

CCN(CC)c1ccc2c(-c3ccc(S(=O)(=O)O)cc3S(=O)(=O)[O-])c3ccc(=[N+](CC)CC)cc-3oc2c1
active: [1] 17.8 µM | [3] 45.1 µM | [12] 56.7 µM
not listed: [9] | [14] | [17] | [18] | [19] | [20]
inactive: all other assays above

CCN(CC)CCNc1ccc(CNC=O)c2sc3ccc(OC)cc3c(=O)c12
active: [1] 54.5 µM | [2] 24.3 µM | [12] 3.89 µM | [13] 10.6 µM | [16] 21.7 µM
not listed: [10] | [15] | [18]
inactive: all other assays above

Reference: PubChem BioAssay (Tox21)
